Experimental data published in PubChem BioAssay AID1671448 (Corson Lab, School of Medicine, Indiana University, 2021).
The campaign covered roughly 20,000 compounds. About 660 (3.3%) were called active.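 How the source made its calls: active means enzyme reaction rate more than 3 SD below the solvent-only control wells on the same plate; inactive means the rest.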 What follows is part of a selection rich in actives, with near analogues and random picks from the rest.

target: Ferrochelatase, mitochondrial (Homo sapiens) (UniProt P22830); test: inhibitors of human ferrochelatase, primary screen, biochemical, purified FECH, Ni-mesoporphyrin absorbance (AID 1671448); settings: Ni-mesoporphyrin absorbance 550 nm, screened at 10 µM (by protocol)
Sequence (P22830 whole entry, looked up): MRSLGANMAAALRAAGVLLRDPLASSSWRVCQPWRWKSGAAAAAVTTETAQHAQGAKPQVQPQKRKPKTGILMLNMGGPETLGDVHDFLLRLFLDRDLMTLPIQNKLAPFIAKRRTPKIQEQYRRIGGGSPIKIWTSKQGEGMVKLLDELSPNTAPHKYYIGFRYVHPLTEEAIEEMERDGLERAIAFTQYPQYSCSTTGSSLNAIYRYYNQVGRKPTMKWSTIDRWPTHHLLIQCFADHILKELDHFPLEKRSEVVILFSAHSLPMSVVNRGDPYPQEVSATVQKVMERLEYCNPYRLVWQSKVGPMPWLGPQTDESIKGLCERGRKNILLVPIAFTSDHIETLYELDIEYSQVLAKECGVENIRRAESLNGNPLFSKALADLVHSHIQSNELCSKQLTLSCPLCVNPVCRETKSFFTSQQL

SMILES | outcome
Cc1ccc(Cn2c(CCNC(=O)Nc3cc(C)ccc3C)nc3cccnc32)cc1 | inactive
C=CCOc1c(Cl)cc(C(=O)NCCc2cnc[nH]2)cc1Cl | inactive
c1ccc(-c2ccc(-c3nccn3CCN3CCOCC3)s2)cc1 | inactive
Cc1ccc(CSc2ncc(Cl)c(C(=O)Nc3ccc(S(N)(=O)=O)cc3)n2)cc1 | inactive
Nc1nc2c(c(-c3cccnc3)n1)CN(C(=O)c1cc(F)c(F)c(F)c1)C2 | inactive
CC1CNC(=O)CCN1Cc1ccc2cccc(Cl)c2n1 (stereo not drawn) | inactive
CC(C)(C)CNC(=O)c1[nH]cnc1C(=O)NCC1CC1 | inactive
Cc1cc(C)c(CN2CCN(Cc3ccccc3Cl)S2(=O)=O)c(C)c1 | inactive
CCCc1c(C)nc2ncnn2c1Sc1ccc(NS(=O)(=O)c2cc(C)cc(C)c2C)cc1 | inactive
O=C1CN(S(=O)(=O)c2cc(C(=O)N3CCCC3)cs2)c2ccccc2N1 | inactive
O=C(NCC1CCN(Cc2ccccc2F)C1)c1cc(Cl)no1 (stereo not drawn) | inactive
Cc1nc(N2CCCCC2)ncc1C(=O)N1CCC2(CCN(C)C2)CC1 | inactive
CCn1cc(CN2CCN(C)C3(CCN(C(=O)c4ccco4)CC3)C2)cn1 | inactive
CCN(CC)c1nc(Nc2ccc(C)cc2)c2cnn(-c3ccccc3)c2n1 | inactive
COc1ccc(C(=O)N(Cc2nc3nc(C)cc(C)n3n2)c2ccc(F)cc2)cc1 | inactive
COc1ccc(C(=O)N2CCc3[nH]nc(-c4ccc(F)c(F)c4)c3C2)c(O)c1 | inactive
Cc1ccccc1CN1CCN(CC(=O)Nc2cccc(Cl)c2C)S1(=O)=O | active
Cc1cccc(-c2ncc(CNCCNC(=O)c3ccccc3Cl)cn2)c1 | inactive
COc1ccccc1NCc1nc2nc(C(C)C)cc(=O)n2[nH]1 | active
Cc1cccc(CNC(=O)N2CCN(Cc3nc4cccnc4n3-c3ccc(F)cc3)CC2)c1 | inactive
COc1ccccc1-c1cc2n(C)c(C)c(CCC(=O)Nc3ccccc3F)c(=O)n2n1 | inactive
Cc1nnnn1CCCN1CCC(Cc2cccc(C(=O)O)c2)CC1 | inactive
CCCNC(=O)NCC1CCCN(Cc2ccco2)C1 (stereo not drawn) | inactive
CCOC1CCN(Cc2cc3cc4c(cc3[nH]c2=O)CCC4)CC1 | inactive
CCCn1ccnc1C1CC(=O)Nc2c1c(C(C)C)nn2-c1ccccc1 (stereo not drawn) | inactive
O=C(Nc1nc2n(n1)C(c1c(F)cccc1Cl)C=C(c1ccccc1)N2)c1ccc(F)cc1 (stereo not drawn) | inactive

SMILES | outcome
CCc1nc(C)c(C(=O)N2CCN(c3nsc4ccccc34)CC2)o1 | inactive
CCc1c(C)nc2ncnn2c1Sc1ccc(NC(=O)c2cc(OC)cc(OC)c2)cc1 | active
O=C(CN1CCN(Cc2ccccc2Cl)S1(=O)=O)Nc1ccccc1Cl | inactive
Cc1ccc(C2=CC(c3c(F)cccc3Cl)n3nc(NC(=O)c4ccco4)nc3N2)cc1 (stereo not drawn) | inactive
COCc1nc2cccnc2n1C1CCN(S(=O)(=O)c2ccc(C)c(C)c2)CC1 | inactive
O=C(Nc1nc2n(n1)C(c1ccc(F)cc1)C=C(c1ccc(Cl)cc1)N2)c1cccnc1 (stereo not drawn) | inactive
CCOCCCNC(=O)C1CCN(c2ccc(-c3ccc(C)cc3)nn2)CC1 | inactive
c1cc(CN2CCOCC2)cc(-c2ccc(NC3CCCC3)nn2)c1 | active
CCc1cc(-c2nccn2CCCc2nn[nH]n2)on1 | inactive
OCc1csc(N2CCC(CO)(Cc3ccccc3Cl)CC2)n1 | inactive
CC(c1cccs1)N(C)Cc1cnc(-c2ccco2)nc1 (stereo not drawn) | inactive
CC(C)c1nc(CN(C)C(=O)c2cnn3ccn(C)c23)cs1 | inactive
O=C(NC(Cn1cccn1)c1ccccc1)c1cc2n(n1)CCNC2 (stereo not drawn) | inactive
Cc1nc2nc(-c3ccccc3)nn2c(Sc2ccccc2NC(=O)c2ccc(Cl)cc2)c1C | inactive
CN1CCN(Cc2ccc(-n3cccn3)cc2)CC1C(=O)O (stereo not drawn) | inactive
COc1ccc(CNc2nc3nc(CNc4ccc(C)cc4)cc(=O)n3[nH]2)cc1 | inactive
CCOc1ccc(S(=O)(=O)NCCn2c(-c3ccccc3)nc3cccnc32)cc1 | inactive
O=C(c1csc(S(=O)(=O)NCc2ccc(F)cc2)c1)N1CCCC1 | inactive
CCCCN(C)c1nc(Nc2ccc(OC)cc2)c2cnn(-c3ccccc3)c2n1 | active
CCC1=C(c2ccc(OC)cc2)S(=O)(=O)N(CC(=O)Nc2cccc(Cl)c2)C1=O | inactive
Cc1cc(C)n(CCC(=O)N(Cc2ccccc2C)CC2CCCO2)c(=O)n1 (stereo not drawn) | inactive
Cc1ccc(C2=CC(c3ccc(F)cc3)n3nc(NC(=O)c4cccs4)nc3N2)cc1 (stereo not drawn) | inactive
CC(C(=O)NCCc1ccc(S(N)(=O)=O)cc1)N1C(=O)CC(C)(C)Sc2ccccc21 (stereo not drawn) | inactive
CCOc1ccc(C(=O)N2CCN(S(=O)(=O)c3cc4c5c(c3)CCN5C(=O)CC4)CC2)cc1 | inactive
CCOc1ccc(-c2nc(Cn3c(=O)c4cnc(-c5ccc(OC)cc5)nc4n(C)c3=O)c(C)o2)cc1 | inactive
O=C(O)[C@H]1C[C@@H](O)CCN1C(=O)C1(c2ccc(Cl)cc2)CC1 | inactive

SMILES | outcome
COc1cccc(CN2CC(=O)N(Cc3cccc(C(F)(F)F)c3)c3ccccc3S2(=O)=O)c1 | inactive
Cc1ccc(-n2c(=O)n(C)c3c(C(N)=O)nc(-c4ccc(Cl)cc4)nc32)cc1C | inactive
Cc1nc(C(C)C)sc1CNC(=O)c1cn(CC2CCCNC2)nn1 (stereo not drawn) | inactive
O=C(c1ccncc1)N1CC[C@@H](c2ccc3ccccc3c2)[C@H](O)C1 | inactive
CC(NC(=O)CCc1c[nH]c2ccccc12)c1cn2ncsc2n1 (stereo not drawn) | inactive
CC(C)CN1CCOC(CCNC(=O)c2cncs2)C1 (stereo not drawn) | inactive
CCOc1ccc(N2CC(NC(=O)CC)CC2=O)cc1 (stereo not drawn) | inactive
CCOc1ccc(N(Cc2nc3nc(C)cc(C)n3n2)C(=O)c2ccco2)cc1 | inactive
CCc1nc2nc(C)[nH]n2c(=O)c1NC(=O)Nc1cccc(C(F)(F)F)c1 | inactive
COc1ccccc1C(=O)Nc1cc(C)nn1-c1ncnc2c1cnn2-c1ccc(C)cc1C | inactive
Cc1cc2nc(COc3ccc(Cl)cc3NC(=O)COc3ccccc3C)cc(=O)n2o1 | inactive
COc1ccccc1C(=O)Nc1nc2n(n1)C(c1ccc(F)cc1)C=C(c1ccccc1)N2 (stereo not drawn) | active
Cn1c(=O)n(CC(=O)NCc2cccs2)c(=O)c2cnc(-c3ccccc3)nc21 | inactive
CN(C)c1ccc(CNC(=O)c2nc(N3CCCC3)c3oc4ccccc4c3n2)cc1 | inactive
Cn1c(=O)n(Cc2ccc(F)cc2Cl)c(=O)c2cnc(-c3cccnc3)nc21 | inactive
CCc1c(C)nc2ncnn2c1Sc1ccc(NC(=O)CC(C)C)cc1 | inactive
Cc1ccc(-c2ccnc(NCc3cnn4ccccc34)n2)c(C)n1 | inactive
COCCNC(=O)Cn1c(C(=O)OC)cc2ccsc21 | inactive
CC(=O)Nc1ccc(S(=O)(=O)N2CCN(Cc3nc4cccnc4n3-c3ccc(C)cc3)CC2)cc1 | active
CCc1ccc(S(=O)(=O)N2CCN(Cc3nc4cccnc4n3-c3ccccc3)CC2)cc1 | inactive
CCc1cccc(NS(=O)(=O)c2ccc3c(c2)CCN3C(=O)CCC(=O)N2CCOCC2)c1 | inactive
O=C(CSc1nc(-c2ccco2)nc2cc(=O)[nH]n12)NCCCc1ccccc1 | inactive
CCCSc1ncc(CN2CCC3(CCC(=O)N(C)CC3)CC2)cn1 | inactive
CCc1cc(Sc2ccccc2NC(=O)Cc2ccccc2)n2nc(C)nc2n1 | inactive
O=C(CCn1nnc2ccccc21)N1CCCC(c2ccn[nH]2)C1 (stereo not drawn) | inactive
Cc1cc(C)cc(CCC(=O)NC(C)c2n[nH]c(C)n2)c1 (stereo not drawn) | inactive

SMILES | outcome
C=CCn1c(=O)c2cnc(-c3ccc(OC)cc3)nc2n(C)c1=O | inactive
COc1ccc(CNc2nc3nc(CN4CCN(c5ccccc5OC)CC4)cc(=O)n3[nH]2)cc1 | active
O=C(O)c1cccnc1CN1CCN(Cc2ccc3c(c2)OCO3)CC1 | inactive
COc1ccccc1-c1nc(Cn2c(=O)c3cnc(-c4ccc(Cl)cc4)nc3n(C)c2=O)c(C)o1 | inactive
CCc1cc(Sc2ccc(NC(=O)Cc3cccs3)cc2)n2ncnc2n1 | inactive
COc1cccc2c1OCC(CN1CCC(O)(c3ccc(C)cn3)CC1)=C2 | inactive
CC(=O)N1CCN(Cc2nc3c(C)c(C)ccc3[nH]2)CC1 | inactive
C=CC[C@@H]1CC=C[C@@H](C)N1C(=O)Cc1c(C)nc(C)[nH]c1=O | inactive
Cc1ccc(C2=CC(c3ccc(F)cc3)n3nc(NC(=O)CC(C)C)nc3N2)cc1 (stereo not drawn) | inactive
CC(C)NC(=O)C1CCC(Cn2c(=O)c3sccc3n(CC(=O)NCc3ccco3)c2=O)CC1 (stereo not drawn) | inactive
Cc1cccc(NCc2cc(=O)n3[nH]c(-c4ccc(C(C)(C)C)cc4)nc3n2)c1 | inactive
CC(Cc1ccc2c(c1)OCO2)CN1CCC(NS(C)(=O)=O)CC1 (stereo not drawn) | inactive
Cc1ccnc(C(NC(=O)c2ccccc2-n2cncn2)C2CC2)c1 (stereo not drawn) | inactive
CC(C)c1c(-c2ccccc2)ncn1CC(=O)N1CCNCC1 | inactive
Cc1c(F)cccc1NC(=O)CNC(c1ccccn1)C(F)(F)F (stereo not drawn) | inactive
CC(C)c1nccn1Cc1nc2ccccc2c(=O)[nH]1 | inactive
CCOC(=O)Cn1c(=O)n(-c2ccc(F)cc2)c2nc(-c3cccs3)nc(C(N)=O)c21 | inactive
CCN(CC)Cc1cnc2c(C(=O)N3CCC(Cn4cccn4)CC3)cnn2c1 | active
O=C(CN1CCN(Cc2ccccc2Cl)S1(=O)=O)Nc1ccc2c(c1)OCCO2 | inactive
CCc1c(C)nc2ncnn2c1Sc1ccc(NC(=O)Nc2cccc(C)c2C)cc1 | inactive
Cc1cccc(Cn2c(=O)c3cnc(-c4ccncc4)nc3n(C)c2=O)c1 | inactive
CC(C)CNc1nc(Nc2ccc(Cl)cc2)c2cnn(-c3ccccc3)c2n1 | inactive
Cn1c(=O)n(CC(=O)N2CCOCC2)c(=O)c2cnc(-c3ccccc3)nc21 | active
Cc1ccc(-c2ccnc(-c3ccc(CCC(=O)O)cc3)n2)c(C)n1 | inactive
Cc1ccc(S(=O)(=O)N2CCN(c3cc(-c4ccc(F)cc4)ncn3)CC2)cc1C | inactive
